# Assay results reported in PubChem BioAssay AID1159580 (chemical genetic matrix, 2015).
# The whole screen tested about 5,500 compounds, of which about 2,000 (36%) were called active. Roughly 18% stayed inconclusive and do not appear here. The list shows a part of the results. Values without a mark were called inactive. No stated cut-off is given here; in the data, active means normalized growth mostly below about 0.91 (no sharp cut-off); inconclusive means no clear call, values can overlap the other calls; inactive means mostly above about 0.92.
# Experiment: chemical genetic growth profiling, strain panel (AID 1159580);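 further: tested at 20 µM; growth read once vehicle control cultures reached saturation at 30 °C; 1 = growth at the plate median or of vehicle wells; lower values mean less growth of the strain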
# Conditions: S. cerevisiae deletion strains, growth OD
structure (smiles),measurement,setting,value
N/C(Cc1cccc2ccccc12)=N/OC(=O)c1ccc(Cl)cc1,normalized growth,"locus YAR019C, strain CDC15, active compounds read low",0.954
same,normalized growth,"locus YBL105C, strain PKC1, active compounds read low",0.952
same,normalized growth,"locus YBR135W, strain CKS1, active compounds read low",0.947
same,normalized growth,"locus YBR136W, strain MEC1, active compounds read low",0.93
same,normalized growth,"locus YBR160W, strain CDC28, active compounds read low",0.928
same,normalized growth,"locus YDL017W, strain CDC7, active compounds read low",0.949
same,normalized growth,"locus YDL028C, strain MPS1, active compounds read low",0.916
same,normalized growth,"locus YDL101C, strain DUN1, active compounds read low",0.961
same,normalized growth,"locus YDL108W, strain KIN28, active compounds read low",0.934
same,normalized growth,"locus YDL132W, strain cdc53, active compounds read low",0.951
same,normalized growth,"locus YDL214C, strain PRR2, active compounds read low",0.85
same,normalized growth,"locus YDR052C, strain DBF4, active compounds read low",0.967
same,normalized growth,"locus YDR054C, strain cdc34, active compounds read low",0.952
same,normalized growth,"locus YDR226W, strain ADK1, active compounds read low",0.954
same,normalized growth,"locus YDR477W, strain SNF1, active compounds read low",0.937
same,normalized growth,"locus YER123W, strain YCK3, active compounds read low",0.878
same,normalized growth,"locus YER133W, strain GLC7, active compounds read low",0.889
same,normalized growth,"locus YFL009W, strain cdc4, active compounds read low",0.938
same,normalized growth,"locus YFL029C, strain CAK1, active compounds read low",0.936
same,normalized growth,"locus YFR003C, strain YPI1, active compounds read low",0.955
same,normalized growth,"locus YFR019W, strain FAB1, active compounds read low",0.928
same,normalized growth,"locus YFR028C, strain CDC14, active compounds read low",0.956
same,normalized growth,"locus YGR040W, strain KSS1, active compounds read low",0.937
same,normalized growth,"locus YGR052W, strain FMP48, active compounds read low",0.941
same,normalized growth,"locus YGR092W, strain DBF2, active compounds read low",0.931
same,normalized growth,"locus YHR030C, strain SLT2, active compounds read low",0.666 (active)
same,normalized growth,"locus YHR079C, strain IRE1, active compounds read low",0.965
same,normalized growth,"locus YHR082C, strain KSP1, active compounds read low",0.953
same,normalized growth,"locus YHR205W, strain SCH9, active compounds read low",0.835
same,normalized growth,"locus YIL147C, strain SLN1, active compounds read low",0.94
same,normalized growth,"locus YJL095W, strain BCK1, active compounds read low",0.874
same,normalized growth,"locus YJL128C, strain PBS2, active compounds read low",0.935
same,normalized growth,"locus YJL157C, strain FAR1, active compounds read low",0.899
same,normalized growth,"locus YJR016C, strain ILV3, active compounds read low",0.962
same,normalized growth,"locus YJR066W, strain TOR1 (second series), active compounds read low",0.879
same,normalized growth,"locus YJR066W, strain TOR1, active compounds read low",0.847
same,normalized growth,"locus YKL048C, strain ELM1, active compounds read low",0.967
same,normalized growth,"locus YKL067W, strain YNK1, active compounds read low",0.846
same,normalized growth,"locus YKL101W, strain HSL1, active compounds read low",0.939
same,normalized growth,"locus YKL193C, strain SDS22, active compounds read low",0.978
same,normalized growth,"locus YKL203C, strain TOR2, active compounds read low",0.969
same,normalized growth,"locus YLR113W, strain HOG1, active compounds read low",0.858 (active)
same,normalized growth,"locus YLR133W, strain CKI1, active compounds read low",0.876
same,normalized growth,"locus YLR403W, strain SFP1, active compounds read low",0.919
same,normalized growth,"locus YML070W, strain DAK1, active compounds read low",0.892
same,normalized growth,"locus YMR001C, strain CDC5, active compounds read low",0.963
same,normalized growth,"locus YMR205C, strain PFK2 (second series), active compounds read low",0.872
same,normalized growth,"locus YMR277W, strain FCP1, active compounds read low",0.925
same,normalized growth,"locus YNL006W, strain LST8, active compounds read low",0.977
same,normalized growth,"locus YNL020C, strain ARK1, active compounds read low",0.909
same,normalized growth,"locus YNL161W, strain CBK1, active compounds read low",0.963
same,normalized growth,"locus YNL183C, strain NPR1, active compounds read low",0.92
same,normalized growth,"locus YNL207W, strain RIO2, active compounds read low",0.932
same,normalized growth,"locus YNL222W, strain SSU72, active compounds read low",0.95
same,normalized growth,"locus YNL307C, strain MCK1 (second series), active compounds read low",0.941
same,normalized growth,"locus YOL078W, strain AVO1, active compounds read low",0.943
same,normalized growth,"locus YOL136C, strain PFK27, active compounds read low",0.927
same,normalized growth,"locus YOR061W, strain CKA2, active compounds read low",0.892
same,normalized growth,"locus YOR119C, strain RIO1, active compounds read low",0.917
same,normalized growth,"locus YOR231W, strain MKK1, active compounds read low",0.926
same,normalized growth,"locus YOR329C, strain SCD5, active compounds read low",0.968
same,normalized growth,"locus YPL031C, strain PHO85, active compounds read low",0.915
same,normalized growth,"locus YPL153C, strain RAD53, active compounds read low",0.927
same,normalized growth,"locus YPL204W, strain HRR25, active compounds read low",0.922
same,normalized growth,"locus YPL209C, strain IPL1, active compounds read low",0.964
same,normalized growth,"locus YPL256C, strain CLN2, active compounds read low",0.888
same,normalized growth,"locus YPR025C, strain CCL1, active compounds read low",0.947
same,normalized growth,"locus YPR106W, strain ISR1, active compounds read low",0.986
same,normalized growth,"locus YPR111W, strain DBF20, active compounds read low",0.916
same,normalized growth,"strain NNK1, active compounds read low",0.948
same,normalized growth,"strain TSCII, active compounds read low",0.926
CCc1cccc(N(C)C(N)=Nc2cccc3ccccc23)c1,normalized growth,"locus YAL040C, strain CLN3, active compounds read low",0.98
same,normalized growth,"locus YCL061C, strain MRC1 (second series), active compounds read low",0.989
same,normalized growth,"locus YDR150W, strain NUM1, active compounds read low",0.998
same,normalized growth,"locus YER002W, strain NOP16, active compounds read low",1.03
same,normalized growth,"locus YGR078C, strain PAC10, active compounds read low",0.97
same,normalized growth,"locus YJR075W, strain HOC1, active compounds read low",0.983
same,normalized growth,"locus YNL175C, strain NOP13, active compounds read low",1.03
same,normalized growth,"locus YNL197C, strain WHI3, active compounds read low",1
same,normalized growth,"locus YNL224C, strain SQS1, active compounds read low",0.993
same,normalized growth,"locus YOR083W, strain WHI5 (second series), active compounds read low",0.931
same,normalized growth,"locus YPL241C, strain CIN2, active compounds read low",0.989
